{"source": "PubChem BioAssay AID624331", "about": "(National Center for Advancing Translational Sciences (NCATS), 2012)", "note": "Records with an inconclusive call do not appear. A call without a number means that no potency is given here. The source made the active and inactive calls. Calls follow the shape of the dose curve; as a rule, active = well fitted activation curve with a large enough effect; inconclusive = small, poorly fitted or top-dose-only effect; inactive = no such curve, though single readings can be large or run the other way. Potency is read from the fitted curve at half-maximal effect.", "data": [{"assay": "qHTS assay for re-activators of p53 using a Luc reporter: Hit Validation with no p53 Expressed", "details": "p53-null cells, luciferase reporter counter-screen; series mostly up to 46.1 µM", "outline": "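Without p53 expression, cells (1000/well, Opti-MEM + 10% FBS) were exposed 24 h at 37 deg C to compounds in a 1:5 series from 10 mM stock (top 46.1 µM in well). Luminescent signal read 10 min after Amplite addition; actives flag unspecific activation.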", "values": [{"smiles": "Cc1cs/c(=N/C(=S)Nc2ccccc2)n1C", "Potency": "1300 nM (active)"}, {"smiles": "CCOc1ccc2c(c1)C(C)=CC(C)(C)N2S(=O)(=O)c1ccc(NC(C)=O)cc1", "Potency": "inactive"}, {"smiles": "O=c1c2ccccc2oc2ccc(-c3ccc4cc[nH]c4c3)cc12", "Potency": "inactive"}, {"smiles": "O=C(Nc1nc2c(s1)CCCC2)C1COc2ccccc2O1", "note": "(stereo unspecified)", "Potency": "inactive"}, {"smiles": "COc1ccc(NC(=S)NC(=NS(=O)(=O)c2ccc(Cl)cc2)c2ccccc2)cc1", "Potency": "inactive"}, {"smiles": "Cc1ccc(CCc2nnc(SCC(=O)Nc3cccc(Cl)c3)n2-c2ccccc2)o1", "Potency": "inactive"}, {"smiles": "COc1ccc(-c2nnc(SCC(=O)/C(C#N)=C(\\C)N)o2)cc1", "Potency": "inactive"}, {"smiles": "O=C(Nc1nnc(-c2cccs2)o1)c1cccc(C(F)(F)F)c1", "Potency": "inactive"}, {"smiles": "Cc1cc2nc(-c3ccc(SCC(=O)Nc4ccc(S(=O)(=O)NC5CC5)cc4)nc3)[nH]c2cc1C", "Potency": "inactive"}, {"smiles": "Cc1c(C(=O)OC2CCC(C)CC2)[nH]c2c1C(=O)CCC2", "note": "(stereo unspecified)", "Potency": "inactive"}, {"smiles": "O=C(N/N=C1\\CCc2ccccc21)c1ccccc1O", "Potency": "inactive"}, {"smiles": "Cc1cccc(NC(=S)NC(=O)C2CC2)c1", "Potency": "inactive"}, {"smiles": "O=C1/C(=C/Nc2ccc3c(c2)OCO3)CCc2ccccc21", "Potency": "inactive"}, {"smiles": "CC(=O)c1ccc(NC(=O)CCc2nnc3ccc(NCc4ccco4)nn23)cc1", "Potency": "inactive"}, {"smiles": "CCOc1cccc(-c2nc3cc(C)ccc3o2)c1", "Potency": "inactive"}, {"smiles": "CCN(CC)c1ccc2cc(-c3nc4ccccc4n3C)c(=O)oc2c1", "Potency": "inactive"}, {"smiles": "Cc1cc(NC(=O)c2ccco2)sc1C", "Potency": "inactive"}, {"smiles": "COc1ccccc1NC(CC(=O)c1ccccc1)C(=O)OCC(=O)c1ccc(C)c(C)c1", "note": "(stereo unspecified)", "Potency": "inactive"}, {"smiles": "ON=C1c2cc(OCCN3CCCCC3)ccc2-c2ccc(OCCN3CCCCC3)cc21", "Potency": "inactive"}, {"smiles": "Cc1c(C(=O)N2CCc3ccccc32)oc2c1C(=O)CC(C)(C)C2", "Potency": "inactive"}, {"smiles": "COc1ccc(-c2cc3ccc(F)cc3cn2)cc1", "Potency": "inactive"}]}]}
